TrxR1 inh – blocks rat thioredoxin reductase 1 | O89049 | recombinant rTrxR1, NADPH fluorescence consumption, selenite substrate | Potency, µM (series often up to 114 µM), inactives show top-dose activity change, negative = inhibition, most hits filed as inhibitors | actives 1% (n = 390,000) | AID 588453; further: on the % scale 0 is the no-effect control and ±100 the full control effect; nearly all actives have a fitted effect of over 65% in size
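Rat TrxR1 (90 nM in the dispensed reagent) was pre-reduced with 400 uM NADPH for 5 min at room temperature, then incubated with compound for 15 min. After 400 uM selenite was added, NADPH fluorescence (Ex 340/Em 450 nm) was followed for 8 min.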
GLP-1R inv ag – GLP-1 receptor (human) inverse agonism; P43220; HEK293 GLP-1R CRE-luciferase, luminescence, 24 h; GLP-1R form is constitutively active; Potency, µM (titrated, usually from 38.3 µM), for the others: at the top dose activity change, negative = inhibition, actives largely listed as inhibitors; actives 1.6% (n = 410,000); further: on the % scale 0 is the no-effect control and ±100 the full control effect; nearly all actives have a fitted effect of over 55% in size
Target sequence (P43220 whole entry, looked up): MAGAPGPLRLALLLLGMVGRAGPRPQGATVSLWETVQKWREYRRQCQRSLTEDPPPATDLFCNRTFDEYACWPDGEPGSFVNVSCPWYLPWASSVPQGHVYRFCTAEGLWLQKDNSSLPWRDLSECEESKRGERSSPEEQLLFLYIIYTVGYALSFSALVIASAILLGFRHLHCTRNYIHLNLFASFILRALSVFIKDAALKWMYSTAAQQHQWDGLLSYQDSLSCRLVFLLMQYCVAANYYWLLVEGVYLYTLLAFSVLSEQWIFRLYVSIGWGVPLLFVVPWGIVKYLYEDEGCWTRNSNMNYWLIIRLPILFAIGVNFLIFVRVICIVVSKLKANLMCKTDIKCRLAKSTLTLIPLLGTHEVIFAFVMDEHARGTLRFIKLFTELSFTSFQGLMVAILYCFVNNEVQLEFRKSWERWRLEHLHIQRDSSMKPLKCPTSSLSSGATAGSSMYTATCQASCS
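Cells are plated, allowed 12 hours at 37 deg C, then treated with compounds for 24 hr before luciferase detection reagent is added and luminescence is read after 12 min at room temperature. The HEK293 line carries constitutively active GLP-1R with a cAMP-responsive reporter.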
HEK293 tox – cytotoxicity counter-screen for GLP-1 receptor inverse agonists | HEK293 cAMP-luciferase reporter cells, luminescence, 24 h | Potency, µM (doses to about 38.3 µM), for inactives: at the top dose activity change, negative = inhibition, usual class: inhibitors | actives 0.13% (n = 410,000) | AID 624418;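 further: loss of luciferase light is scored as toxicity; on the % scale 0 is the no-effect control and ±100 the full control effect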
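Here, cytotoxicity is scored as loss of luminescence. The MLSMR collection was tested on cells seeded in medium containing 10% Nu serum, with a 24 hr compound exposure preceded by 12 hours of culture.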
IDH1 R132H inh – human IDH1 R132H inhibition. O75874. IDH1-R132H enzyme, NADPH consumption, diaphorase/resazurin fluorescence. Potency, µM (highest dose often 76.6 µM), for inactives: top-dose activity change, negative = inhibition, hits mostly inhibitors. actives 0.093% (n = 390,000); further: on the % scale 0 is the no-effect control and ±100 the full control effect; nearly all actives have a fitted effect of over 65% in size
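IDH1-R132H (0.5 ug/mL) preincubated 30 min with compound, then NADPH (0.016 mM) and alpha-KG (2 mM) added; 80 min at RT, pH 7.5. Remaining NADPH coupled via diaphorase/resazurin to fluorescence (540/590 nm); concentration-response curves normalized to no-enzyme control.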
TrxR1 substrate – rat thioredoxin reductase 1 substrate activity | O89049 | actives 0.01% (n = 390,000) | AID 588456 | purified TrxR1 substrate turnover, NADPH consumption readout | Potency, µM (series often up to 114 µM), for inactives: top-dose activity change, negative = substrate turnover; further: on the % scale 0 is the no-effect control and ±100 the full control effect; nearly all actives have a fitted effect of over 50% in size
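Rat TrxR1, dispensed at 90 nM, was prereduced with 400 uM NADPH (final) for 5 min at ~22 deg C, then incubated with compound 15 min before 400 uM selenite. A first-read NADPH fluorescence drop versus no-compound background flagged substrates.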
GLP1R ag – activates the human GLP-1 receptor. AID 624172. P43220. HEK293 GLP-1R CRE-luciferase, luminescence, 4-6 h; cells express a hypersensitive GLP-1R form. Potency, µM (top dose mostly 45.6 µM), inactives show at the highest dose activation, hits mostly activators. actives 0.007% (n = 380,000); further: % of control where 0% means no effect
* marks the source's active call; other numbers are inactive results; ? = inconclusive; . = no result given; [ ] = remark or other dose. Most compounds without a hit are left out; they make up all but 2.7% or so of the library. The call rests on the fitted dose curve; in most records, active means well fitted curve in the direction sought with a large enough effect; inconclusive means small, poorly fitted or top-dose-only effect, or another doubt; inactive means no such curve, though single readings can be large; an effect the other way counts as inactive or inconclusive. Potency means the concentration at half of the fitted maximal effect.

SMILES	TrxR1 inh	GLP-1R inv ag	HEK293 tox	IDH1 R132H inh	TrxR1 substrate	GLP1R ag
Cc1cc(NC(=O)CCN2CCC(C)CC2)ccc1Br	32%	10µM*	19%	0%	6%	12%
N#CC1=C(SCc2ccccc2)NC(=O)CC1c1ccc(O)cc1 (configuration not stated)	-12%[57.1 µM]	0%	9%	-3%	0%[57.1 µM]	3%
CCCn1cc(S(=O)(=O)c2cc(C)ccc2C)c(=O)c2cc(F)c(N3CCN(CC)CC3)cc21	-2%	-1%	-1%	-6%	25%	.
Cc1ccc(C(=O)NCCc2cccs2)cc1	-16%	5µM*	3%	0%	-7%	-3%
CCn1c2ccc(C)cc2c2nnc(SCCN3CCCCC3)nc21	12%	?	-1%	-3%	11%[57.1 µM]	19%
COC(=O)C1=C(O)/C(=C\c2ccc(CNS(=O)(=O)c3ccccc3)o2)N=C1C	?	15%	-8%	0%	-8%	9%
COc1ccc(Br)cc1CNC(=O)c1cc2n(n1)CCCN(Cc1ccc(C)cc1)C2=O	11%[57.1 µM]	?	-7%	-1%	6%[57.1 µM]	.
Cc1ccc(C)c(OCc2cc(C(=O)N3CCN(c4ccccc4C)CC3C)no2)c1 (configuration not stated)	-2%	2.5µM*	8%	9%	-2%	-7%
CCOc1ccc(C2C(C(=O)Nc3ccc(OC)cc3)=C(C)Nc3nc(SCc4ccc(Cl)cc4)nn32)cc1 (configuration not stated)	24%[57.1 µM]	10%	5%	12%	4%[57.1 µM]	.
CC(=NNC(=S)N1CC2CCC(CC2)C1)c1cnccn1	?	?	-58%	5%	-11%	-4%
CCOC(=O)c1cnc(-c2ccccc2)nc1C(F)(F)F	13%[57.1 µM]	-10%	9%	2%	2%[57.1 µM]	0%
Cc1ccc(N/N=C(\Cc2nc3ccccc3[nH]2)c2ccccc2)cc1	79µM*	0%	?	4%	-3%	7%
CCOc1cc(/C=C2\N=C(C)OC2=O)cc(Cl)c1OCC(=O)OC	?	-28%	?	8%	3%[57.1 µM]	0%
Cc1[nH]n(-c2ccccc2)c(=O)c1/C=N/N1C(=O)c2cccc3cccc(c23)C1=O	12%[57.1 µM]	13µM*	?	1%	0%[57.1 µM]	6%
CCCCCCC(=O)N(O)C1CC(=O)N(c2ccc(C)cc2)C1=O (configuration not stated)	16µM*	49%	-12%	7%	13%	3%
Cc1cc(N/N=C/c2ccc(Cl)cc2)nc(NCc2ccccc2)n1	11%	4.5µM*	-16%	0%	-7%	19%
Cc1cccc(-c2nc3cc(NC(=O)COc4ccccc4F)ccc3o2)c1	38%	23%	-8%	.	86%	.
COc1ccc(NC(=S)N/C(=N/S(=O)(=O)c2ccc(C)cc2)c2ccccc2)cc1	22µM*	5%	-11%	6%	-2%	2%
O=C(O)c1cc(Cl)c2c(c1)[C@@H]1C=CC[C@@H]1[C@H](c1ccc(S(=O)(=O)N3CCOCC3)cc1)N2	2.2µM*	21%	3%	4%	-7%	16%
Cc1ccc(C2C3=C(CC(C)(C)CC3=O)Nc3onc(C)c32)cc1 (configuration not stated)	-13%[57.1 µM]	?	-16%	0%	46%[57.1 µM]	7%
COc1ccc(-c2oc3ccccc3c2C(=O)Oc2ccccc2)cc1	16µM*	18%	2%	2%	203%[57.1 µM]	15%
COc1cc(C(=O)NCC(c2ccc(N(C)C)cc2)N2CCc3ccccc32)cc(OC)c1OC (configuration not stated)	-14%[57.1 µM]	11%	-7%	-14%	-2%[57.1 µM]	.
Cc1ccc(-n2ncc3c(N(CC(C)C)CC(C)C)ncnc32)c(C)c1	9%[57.1 µM]	2.8µM*	1%	-5%	-9%[57.1 µM]	.
CC(C)Cn1c(SCC(=O)N2CCCc3ccccc32)nc2ccccc2c1=O	1%	2.5µM*	-13%	-17%	-7%	25%
CC(=O)N(CCCc1ccc(C(C)(C)C)cc1)CCCN(C)C	31%	?	3%	0%	12%	-1%
SMILES	TrxR1 inh	GLP-1R inv ag	HEK293 tox	IDH1 R132H inh	TrxR1 substrate	GLP1R ag
CC(C)C1C(=O)N(Cc2cn(Cc3ccco3)nn2)CCS(=O)(=O)N1Cc1ccc(-c2ccc(Cl)cc2)cc1 (configuration not stated)	.	4µM*	?	-5%	.	4%
O=C(COC(=O)/C=C/c1ccco1)NCc1ccc(Cl)cc1	79µM*	-4%	2%	0%	-3%	-7%
CN(C)c1ccc(/C=N/NC(=O)C(O)(c2ccccc2)c2ccccc2)o1	8.9µM*	-9%	7%	1%	0%	-1%
CCc1ccc(NC(=O)Cc2c(C(=O)O)c(C)cn2C)cc1	5%[57.1 µM]	12%	4%	1%	-2%[57.1 µM]	.
O=C(COc1ccccc1C(=O)Nc1ccccc1)NC1CCCCC1	7%	.	.	.	5%	.
Cc1ccc(C2(c3noc(CN4CCC(c5ccncc5)CC4)n3)CCCC2)cc1	14%	4µM*	-19%	8%	1%	?
COc1cc(C2c3c(-c4ccccc4)n[nH]c3C(=O)N2c2ccc(C(=O)O)cc2)ccc1O (configuration not stated)	?	11%	10%	7%	10%	7%
CCN(Cc1ccccc1)CC(O)COC(c1ccc(OC)cc1)c1ccc(OC)cc1 (configuration not stated)	7%	10µM*	?	5%	-10%	13%
Cc1ccnc2ccc(Br)cc12	-3%	.	.	.	5%	.
O=C(COc1ccccc1)NC1CCCCCCC1	5%	11µM*	0%	-1%	-1%	5%
COc1c2occc2c(OC(C)=O)c2c(=O)cc(C)oc12	31%[57.1 µM]	10µM*	-15%	3%	6%[57.1 µM]	10%
O=C(NCc1ccccc1Cl)c1ccc(NC(=O)N2CCSc3ccccc32)cc1	11%	?	-3%	-7%	10%	.
CCOC(=O)C(=CNNc1cccc(Cl)c1)C(=O)OCC	-9%[57.1 µM]	5µM*	-3%	3%	-1%[57.1 µM]	-3%
O=C(CNC(=O)Cn1ccc2ccccc2c1=O)NCCCN1CCN(c2cccc(Cl)c2)CC1	17%[57.1 µM]	10µM*	11%	2%	10%[57.1 µM]	-1%
